# Assay outcomes deposited in PubChem BioAssay by National Center for Advancing Translational Sciences (NCATS).
# Shiga toxin inh: blocks Shiga toxin action in Vero cells. Vero cells, Shiga toxin protein synthesis inhibition reporter. inhibition, % at 38.7 µM. 290,000 compounds, 9.2% hits. AID 2315; in the data active = inhibition mostly above about 28%, no sharp cut-off; inactive = mostly below about 43%; note: 0% is about no effect
# Marburg entry inh: Marburg virus entry inhibition; Marburg virus pseudotyped entry inhibition, cell reporter; Potency, µM (series often up to 37.8 µM), for the others: top-dose activity change, negative = inhibition, hits mostly inhibitors; 300,000 compounds, 1.8% hits; AID 540276; calls by dose curve; tested in HEK293 cells; note: potency is the fitted concentration of half-maximal effect; % is set by controls: 0 for no effect and ±100 for the full control effect
# Cycloheximide cs: affects cycloheximide protein synthesis inhibition readout, counter-screen; 300,000 compounds, 12% hits; max response, %; cell reporter, cycloheximide protein synthesis inhibition counterscreen; in the data active = max response mostly above about 13%, no sharp cut-off; inactive = mostly below about 14%; note: read at 38.3 µM for the half of the compounds with a filed dose; 0% is about no effect
# HCV inhibitor: inhibitors of hepatitis C virus infection | Huh7.5.1 HCVcc-Cre infection, luciferase reporter, 44 h | Potency, µM (series often up to 41.8 µM), without a hit: at the highest dose activity change, negative = inhibition, actives largely listed as inhibitors | 340,000 compounds, 3.4% hits | AID 651820; active = well fitted inhibition curve with a large enough effect; inconclusive = small, poorly fitted or top-dose-only effect, or another doubt; inactive = no such curve, though single readings can be large or run the other way; note: potency is the fitted concentration of half-maximal effect; % is set by controls: 0 for no effect and ±100 for the full control effect
#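 1,000 cells/well; 4 h culture; + compound; + HCVcc-Cre (~0.5 moi); 44 h; luciferase substrate, RT 15 min; read 15 sec.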
# FMDV inh: antivirals against foot and mouth disease virus; Potency, µM (series often up to 57.9 µM), for the others: top-dose activity change, negative = inhibition, hits mostly inhibitors; FMDV antiviral cell-based qHTS; 410,000 compounds, 1.2% hits; calls by dose curve; tested in HEK293T cells; note: read-out not given here; potency is the fitted concentration of half-maximal effect; % is set by controls: 0 for no effect and ±100 for the full control effect; nearly all actives have a fitted effect of over 45% in size
# Lassa entry inh: blocks Lassa virus binding to or entry into cells | Lassa virus pseudotype entry inhibition, cell reporter | Potency, µM (series often up to 37.9 µM), for inactives: at the highest dose activity change, negative = inhibition, hits mostly inhibitors | 300,000 compounds, 1.2% hits | AID 540256; calls by dose curve; tested in HEK293 cells; note: potency is the fitted concentration of half-maximal effect; % is set by controls: 0 for no effect and ±100 for the full control effect; nearly all actives have a fitted effect of over 50% in size
# Active calls of the source: *; ? = inconclusive; . = no result given; [ ] = remark or other dose. Shown are actives, neighbours in structure and some others; about 13% of the full set was active somewhere.
SMILES,Shiga toxin inh,Marburg entry inh,Cycloheximide cs,HCV inhibitor,FMDV inh,Lassa entry inh
C=CCOn1c(=O)c(-c2cccs2)[n+]([O-])c2ccccc21,9.2,36.9%,10.5,?,-10.0%,-10.1%
O=c1c(Br)c(NCc2ccccc2)cnn1-c1ccc(F)cc1,39.8*,?,26.3*,1.6%,34.9%,?
CC(=O)[C@@]1(O)CC[C@H]2[C@@H]3C[C@H](C)C4=CC(=O)CC[C@]4(C)[C@H]3CC[C@@]21C,5.9,-27.2%,-3.4,?,28.2µM*,?
CCN(Cc1ccccc1)c1ccc(/C=C(\C#N)c2ccccn2)cc1,98.2*,-18.2%,55.6*,-4.3%,48.3%,17.7%
CCN1CCC[C@H]1CNC(=O)c1c(O)c(Cl)cc(Cl)c1OC,-5.1,-12.0%,6.7,-6.5%,-24.0%,0.3%
Cc1cc2nnc(SCC(=O)Nc3cc(S(=O)(=O)N4CCOCC4)ccc3Cl)n2c2ccccc12,-6.7,7.94µM*,-1.0,?,?,14.1%
Cc1cc(N2CCN(C)CC2)nc2ccc(NC(=S)N3CCN(c4ccc(Cl)cc4)CC3)cc12,-2.1,-24.1%[46.1 µM],-1.7,?,6.1%,1.7%
O=[N+]([O-])c1ccc(NN=Cc2cccc(O)c2)nc1,.,?,.,?,31.6%,-22.6%[46.1 µM]
CC1=CC(c2ccccc2)=Nc2ccc(C)cc2N1,43.3*,?,57.3*,-2.8%,68.7%,?
O=C(CCS(=O)(=O)c1ccc(Cl)cc1)Nc1nc(-c2ccncc2)cs1,-3.5,.,-4.7,?,?,.
CN1CCN(c2ccc(NC(=O)c3ccc([N+](=O)[O-])o3)cc2Cl)CC1,55.1,11.2µM*,29.0*,22.4µM*,0.0%,?
Cc1nn(Cc2cccc(C(=O)NC34CC5CC(CC(C5)C3)C4)c2)c(C)c1Br,15.9,?,4.3,14.1µM*,?,?
CC(=O)Nc1ccc2c(c1)Cc1c(F)cccc1-2,.,7.8%,.,10µM*,98.1%,?
CCCC(=O)Nc1nnc(/C=C/c2ccc(OC)cc2)s1,21.5,6.0%[46.1 µM],19.1*,-14.0%,25.8%,1.0%
O=C(CCc1c[nH]c2ccccc12)NCCc1ccc2c(c1)OCCO2,83.8*,20.9%,16.6,?,-1.2%,?
CC(C)(C)c1ccc(-c2nnc3sc(-c4ccncc4)nn23)cc1,34.2,-6.2%,14.2*,?,-5.3%,?
Cc1ccc(NC(=O)CSc2nc(N)cc(N)n2)cc1S(=O)(=O)N1CCOCC1,-2.9,-31.9%,-0.7,4.5%,20.3%,?
COC(=O)c1c(NC(=O)CSc2ncnc3c2cnn3-c2ccccc2Cl)sc2c1CCCC2,10.8,?,-2.2,?,-21.2%,5.8µM*
CN(Cc1cn(C)nc1-c1ccc(Oc2ccccc2)cc1)C1CCOC1 (stereo not drawn),-7.0,.,0.9,-4.0%,-19.3%,.
COc1cccc(CNc2cc(CSc3ccc(Cl)cc3)nc(C)n2)c1,-13.7,-7.8%,-0.3,?,12.6µM*,?
CN(CC(=O)Nc1cc(S(=O)(=O)N2CCCCCC2)ccc1Cl)Cc1ccc2c(c1)OCO2,.,.,.,?,-26.5%,.
Cc1c(C(=O)NCc2cccs2)oc2ccccc12,30.1*,?,18.7*,20.8%,22.5%,-23.7%
Cc1nnc(N2CCCC(C(=O)Nc3ccccc3C(F)(F)F)C2)c2nn(-c3ccccc3)c(C)c12 (stereo not drawn),.,.,.,.,-6.8%,2.7%[46.1 µM]
COc1ccc(Cn2c(CO)cnc2SCC(=O)Nc2ccc3c(c2)OCCO3)cc1,.,.,.,.,42.1%,-0.5%[46.1 µM]
Cc1ccc2[nH]c(=O)c(N3CCOCC3)c(-c3ccccc3)c2c1,-7.6,-2.4%,-1.8,10.8%,-16.1%,-2.5%
SMILES,Shiga toxin inh,Marburg entry inh,Cycloheximide cs,HCV inhibitor,FMDV inh,Lassa entry inh
Cc1cccc(-c2nnc(SCCC(=O)N3CCOCC3)o2)c1,50.3,3.0%,9.0,25.1%,-19.5%,?
CCCOc1ccc(C(=O)CCC(=O)OCC(=O)Nc2ccc(OCC)cc2)cc1,21.4,.,7.3,.,.,.
CCOc1ccc(CCN2C(=S)N([C@@H](CC(C)C)CN3CCCC3CN3C(=S)NC[C@@H]3Cc3ccc(O)cc3)C[C@@H]2Cc2ccccc2)cc1 (stereo partly drawn),.,.,.,10µM*,-26.2%,.
Cc1cccc(C(=O)NCCNC(=O)c2cccc(C)c2)c1,-9.9,-41.0%,-0.7,-6.2%,-13.3%,?
CCOc1ccc2nc(N3CCC(C(=O)N4CCN(c5ncccn5)CC4)CC3)sc2c1,38.6,.,25.7*,-11.1%,?,.
S=C(Nc1ccc(Cl)c(Cl)c1)N1CCOCC1,5.4,-2.1%,5.5,8.2%,19.8%,-10.3%
COc1cc(/C=N/NC(=O)c2cccc(N3CCCC3=O)c2)ccc1O,46.1,0.8%,24.1*,0.6%,14.7%,?
CCOc1ccc(N2C(=O)CC(Sc3nc(O)c(CC)c(=O)[nH]3)C2=O)cc1 (stereo not drawn),.,?,.,19.9%,-0.3%,-14.3%
